Data on six molecules can be found in PubChem BioAssay (Tox21).

Results filed as inconclusive are left out. A call without a number means that no potency is given here. The source made the active and inactive calls. The call rests on the fitted dose curve; in most records, active means well fitted inhibition curve with a large enough effect in the repeat runs; inconclusive means weak or mixed curves, or effect the other way; inactive means no such curve, though single readings can be large or run the other way.

Androgen receptor (Homo sapiens), sequence (P10275 whole entry, looked up): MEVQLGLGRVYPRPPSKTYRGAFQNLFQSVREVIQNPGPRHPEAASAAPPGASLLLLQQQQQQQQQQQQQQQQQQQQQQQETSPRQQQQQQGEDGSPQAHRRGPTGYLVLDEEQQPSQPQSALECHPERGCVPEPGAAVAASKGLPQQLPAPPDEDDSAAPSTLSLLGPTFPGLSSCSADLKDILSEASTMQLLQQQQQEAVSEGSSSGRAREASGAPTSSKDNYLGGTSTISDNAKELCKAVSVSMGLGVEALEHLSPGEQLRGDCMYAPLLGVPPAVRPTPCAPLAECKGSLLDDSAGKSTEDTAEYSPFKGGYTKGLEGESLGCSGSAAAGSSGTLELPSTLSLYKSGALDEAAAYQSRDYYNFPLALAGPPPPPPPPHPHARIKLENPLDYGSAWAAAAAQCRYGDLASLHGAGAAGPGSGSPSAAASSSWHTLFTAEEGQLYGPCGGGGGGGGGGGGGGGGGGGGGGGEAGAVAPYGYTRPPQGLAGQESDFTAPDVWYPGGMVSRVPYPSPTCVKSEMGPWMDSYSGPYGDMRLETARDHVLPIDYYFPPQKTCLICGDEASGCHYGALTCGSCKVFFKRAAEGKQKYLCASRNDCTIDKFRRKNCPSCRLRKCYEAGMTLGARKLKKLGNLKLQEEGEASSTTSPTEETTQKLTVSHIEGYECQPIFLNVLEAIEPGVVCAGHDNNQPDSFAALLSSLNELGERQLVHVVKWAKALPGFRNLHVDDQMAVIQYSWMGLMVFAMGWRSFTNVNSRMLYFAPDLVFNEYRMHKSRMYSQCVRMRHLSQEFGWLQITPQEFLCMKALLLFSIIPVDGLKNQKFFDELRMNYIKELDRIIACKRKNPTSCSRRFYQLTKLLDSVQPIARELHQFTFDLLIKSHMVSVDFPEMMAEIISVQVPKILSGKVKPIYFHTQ

In the assay the target is Androgen receptor (Homo sapiens) (UniProt P10275). Put plainly: qHTS assay to identify small molecule antagonists of the androgen receptor (AR) signaling pathway using the MDA cell line (AID 743042; further: nearly all actives have a fitted effect of over 55% in size). The following applies: MDA-kb2 AR-luc, MMTV luciferase, R1881 antagonist, 16 h; series mostly up to 70.3 µM. The method, boiled down:
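MDA-kb2 cells (human breast carcinoma, stably carrying an MMTV-luciferase reporter responsive to AR and GR) were plated at 3,000 cells/well and preincubated 5 hr at 37C, then given compound plus R1881 agonist for 16 h. ONE-Glo luminescence was read.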
(qHTS replaces the single test concentration by a dilution series.)
On to `COC(=O)/C=C/C(C)=C\C=C\C(C)=C\C=C\C=C(C)\C=C\C=C(C)\C=C\C(=O)O`, for which the Potency entry is “inactive”.

On to `COC(=O)Cc1cccc2ccccc12`, for which the Potency entry is “inactive”.

`Cc1c(N=C=O)cccc1N=C=O`: the Potency entry was “inactive”.

For `Cc1nc(C)c(C)nc1C`, the Potency entry is “inactive”.

With `CCCc1ccc(OC)cc1`, the Potency result was “inactive”.

`O=C(O)c1cc(C(=O)O)c(C(=O)O)cc1C(=O)O`: the Potency result was “inactive”.
